BJeLR viab HTS – lowers viability of BJeLR cells; BJeLR fibroblasts viability, CellTiterGlo ATP luminescence, 48 h; HRASV12, hTERT and SV40 LT/ST transformed; viability loss activity score, % (no concentration beside the values); 30,000 compounds, 0.64% hits; AID 2275; in the data active = viability loss activity score above about 50%;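 also: higher score means fewer live cells and less ATP luminescence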
YB-1 expression – YB-1 expression inhibition. delta delta Cp (YB-1 minus CDIP) (no concentration beside the values). 30,000 compounds, 0.37% hits. AID 434959. U2OS, qRT-PCR YB-1 vs CDIP delta delta Cp, 16 h; hits give high values; zero = DMSO, each unit about twofold;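 active = delta delta Cp rounded down to an integer at or above 3, about 3 SD of DMSO wells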;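 also: higher means less YB-1 transcript or more CDIP transcript relative to DMSO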
U2OS ROS induce – inducers of reactive oxygen species in cancer cells. AID 624156. U2OS ROS induction, H2DCF-DA fluorescence. 46,000 compounds, 2% hits. ROS induction (% of piperlongumine), % at 10 µM; in the data active = ROS induction above about 79%, passing the limit was not always enough;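 also: 0% = DMSO vehicle median and 100% = reference compound median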
MITF inh – inhibitors of MITF; TRPM1 promoter luciferase, luminescence, 24 h; inhibition, % (no concentration beside the values); 37,000 compounds, 0.28% hits; in the data active = inhibition above about 85%;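 also: human melanocyte line stably carrying TRPM1 promoter luciferase reporter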
The depositor's hits bear a star; / = no result given. This is a sample that favours compounds with a hit; in the whole collection about 2.5% have one here.

SMILES	BJeLR viab HTS	YB-1 expression	U2OS ROS induce	MITF inh
COc1ccc(C2C(C(=O)Nc3cccc(C)n3)c3ccccc3C(=O)N2c2ccc(OC)cc2)cc1 (stereo not drawn)	6	/	/	/
CC(C)NC(=O)N(C)C[C@H]1Oc2ccc(NC(=O)Nc3ccc4c(c3)OCO4)cc2CC(=O)N([C@@H](C)CO)C[C@@H]1C	/	0.26	-6	-3
COc1ccc(NC(=O)N(C)C[C@H]2Oc3ccc(NC(=O)NC4CCCCC4)cc3CC(=O)N([C@H](C)CO)C[C@H]2C)cc1	/	0.012	83*	-3
C=C1C(=O)O[C@@H]2C[C@@]3(C)CC(=O)C=C(C)C3C[C@H]12 (stereo partly drawn)	-9	-0.32	111*	1
CCc1ccc(NC(=O)N2CC(C)Sc3ccccc32)cc1 (stereo not drawn)	4	/	-7	/
O=C1c2ccccc2C(=O)N1CCCN1CCN(c2nccc(C(F)(F)F)n2)CC1	5	/	/	/
C[C@H](CO)N1C[C@H](C)[C@@H](CN(C)Cc2ccc(-c3ccccc3)cc2)Oc2c(NC(=O)c3ccncc3)cccc2C1=O	-2	0.064	149*	34
COc1ccc(OC)c(C2N=C(Nc3nc4ccccc4s3)NC3=C2C(=O)CC(C)(C)C3)c1 (stereo not drawn)	/	/	/	48
Cc1cc(C)c(S(=O)(=O)N2CCN(c3ccc([N+](=O)[O-])c(NCc4ccco4)c3)CC2)c(C)c1	/	/	/	0
CCOC(=O)CN1C(=O)S/C(=C\c2ccccc2OCc2ccccc2F)C1=O	0	/	103*	/
CCN1C(=O)C(=Cc2cccn2-c2ccc(O)cc2)C(=O)N(CC)C1=S	-4	/	/	/
COc1ccc(Sc2cccs2)cc1	-7	/	7	/
CCOc1ccc(N=c2ccc3ccccc3n2C)cc1	2	/	-12	/
C[C@@H]1CN([C@@H](C)CO)C(=O)c2cccc(NC(=O)c3cnccn3)c2O[C@H]1CN(C)Cc1ccc(Cl)c(Cl)c1	-4	0.25	87*	36
C[C@@H]1CN([C@@H](C)CO)C(=O)c2cccc(NC(=O)c3cnccn3)c2O[C@@H]1CN(C)Cc1ccc(Cl)c(Cl)c1	-2	-0.18	4	-21
N#C/C(=C/c1ccc(O)c(O)c1)C(=O)OC/C=C/c1ccccc1	-1	-0.12	2	-10
COc1ccc(/C=C/C(=O)O[C@H]2[C@H](O[C@H]3[C@@H]4C=CO[C@@H](O[C@@H]5O[C@H](CO)[C@@H](O)[C@H](O)[C@H]5O)[C@@H]4[C@@]4(CO)O[C@@H]34)O[C@@H](C)[C@H](O)[C@H]2OC(C)=O)cc1	-13	10*	-9	-17
O=C(NC1CCOC1=O)c1ccc(COc2ccc3ccccc3c2)o1 (stereo not drawn)	-5	/	/	/
Cc1ccc(S(=O)(=O)Nc2ccc3c(c2)C(=O)N([C@H](C)CO)C[C@H](C)[C@@H](CN(C)S(=O)(=O)c2ccccc2)OCCCC[C@@H](C)O3)cc1	/	-0.22	137*	16
COC(=O)C(CC#Cc1ccc2c(c1)[C@]1(C(=O)N2)[C@H](C(N)=O)[C@H]2C(=O)O[C@H](c3ccccc3)[C@H](c3ccccc3)N2[C@@H]1c1ccccc1OCCO)C(=O)OC	/	-0.79	142*	/
COc1ccc(C2NC(=S)NC(C)=C2C(=O)Nc2cc(OC)c(Cl)cc2OC)c(OC)c1 (stereo not drawn)	/	/	/	20
O=C(NCCN1CCOCC1)c1cnn2c(C(F)F)cc(-c3ccccc3)nc12	/	/	67	-12
C[C@@H]1CN([C@H](C)CO)C(=O)Cc2cc(NC(=O)Cc3ccccc3)ccc2O[C@@H]1CN(C)Cc1ccc(-c2ccccc2)cc1	/	0.28	203*	18
